Screening results as filed in PubChem BioAssay.
KDM5B inhibitor: blocks human KDM5B histone demethylase activity; Q9UGL1; KDM5B demethylase, FDH-coupled NADH fluorescence (FDH is formaldehyde dehydrogenase); Potency, µM (top dose mostly 57.7 µM), hits mostly inhibitors; 2.6% of 220,000 active; note: potency is the fitted concentration of half-maximal effect; 0% is about no effect; nearly all actives have a fitted effect of over 70% in size
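Here, H3K4me3 peptide (12.5 µM in substrate mix) is demethylated by KDM5BΔAP, 200 nM final, after 10 min compound exposure. Formaldehyde product is coupled through FDH (0.25 U/mL in mix) to NADH fluorescence; 30-min ΔRFU feeds dose-response curves.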
SNCA expr inhib: SNCA gene expression inhibition | HEK-293 SNCA-luciferase knock-in, luminescence, 24 h | 0.17% of 140,000 active | Potency, µM (highest dose often 57.2 µM), for inactives: top-dose activity change, negative = inhibition, actives largely listed as inhibitors;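 note: potency is the fitted concentration of half-maximal effect; plate controls were DMSO cells for no effect and cell-free wells for full effect; nearly all actives have a fitted effect of over 45% in size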
IP6K1 inh: inhibitors of human IP6K1. Q92551. IP6K1 kinase, ADP-Glo luminescence, 2 h; hits give low values. activity change, % (series mostly up to about 58 µM). 0.81% of 140,000 active; in the data active = activity change below about -25%; note: % is set by controls: 0 for no effect and ±100 for the full control effect
Target sequence (Q92551 whole entry, looked up): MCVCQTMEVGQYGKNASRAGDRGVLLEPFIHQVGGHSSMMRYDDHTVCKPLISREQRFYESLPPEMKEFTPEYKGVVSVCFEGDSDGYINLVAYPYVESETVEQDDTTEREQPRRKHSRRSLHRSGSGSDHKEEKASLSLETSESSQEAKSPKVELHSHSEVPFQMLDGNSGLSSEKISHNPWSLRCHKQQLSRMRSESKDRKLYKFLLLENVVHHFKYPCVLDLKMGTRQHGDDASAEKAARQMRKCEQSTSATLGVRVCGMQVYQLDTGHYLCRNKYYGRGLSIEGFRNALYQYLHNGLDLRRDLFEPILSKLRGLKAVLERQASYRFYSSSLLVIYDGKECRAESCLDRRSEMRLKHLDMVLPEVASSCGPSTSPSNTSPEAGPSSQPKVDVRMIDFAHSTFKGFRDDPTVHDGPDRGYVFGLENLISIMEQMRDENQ
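ADP-Glo luminescence measures ADP made by human IP6K1 during a 2 h RT reaction with ATP/IP6 (mix at 1.3 mM/130 uM); top library doses 57.5 and 19.1 uM final.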
HEK293 viab: counter-screen for SNCA expression inhibitors: cell viability; Potency, µM (titrated, usually from 57.1 µM), inactives show at the highest dose activity change, negative = cytotoxicity, actives largely listed as cytotoxic; 0.12% of 150,000 active; HEK-293-SNCA-luc viability, GF-AFC fluorescence, 24 h;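 note: potency is the fitted concentration of half-maximal effect; 0% = DMSO-treated cells and -100% = medium-only wells without cells; nearly all actives have a fitted effect of over 30% in size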
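HEK-293-SNCA-luc cells (1500/well) plated 24 h, then exposed 24 h to a dilution series; GF-AFC added 30 min at 37C, fluorescence 405/540 nm; normalised to medium-only and DMSO wells, Hill fit.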
The depositor's hits bear a star; [ ] = dose if it differs, or a comment. Most compounds without a hit are left out; they make up all but 3% or so of the library. Unless noted, calls come from the whole dose curve; as a rule, active = well fitted curve in the direction sought with a large enough effect; inconclusive = small, poorly fitted or top-dose-only effect, or another doubt; inactive = no such curve, though single readings can be large; an effect the other way counts as inactive or inconclusive.

For CCn1ccc(C(=O)N2CCC3(CC2)c2[nH]c4ccccc4c2CCN3C)n1 the results were KDM5B inhibitor 28µM*, SNCA expr inhib 51%, IP6K1 inh -4 and HEK293 viab -15%[12.5 µM].
C=C1C(=O)[C@@]23C(CC[C@@H]1[C@H]2O)[C@@]12CO[C@]3(O)[C@@H](O)[C@@H]1C(C)(C)CC[C@@H]2O (stereo not given in full) was read as SNCA expr inhib 34µM*, IP6K1 inh -1 and HEK293 viab 30µM*.
For COc1ccc(-c2nc(C)nc3c2CCN(CC2CC2)CC3)cc1 the results were KDM5B inhibitor 40µM*, SNCA expr inhib 2%[87.6 µM], IP6K1 inh -1 and HEK293 viab -6%[87.6 µM].
Screening CCCNC(=O)Cc1csc2nc(C)c(-c3cc(C)n(-c4ccccc4CC)n3)c(=O)n12 returned KDM5B inhibitor inconclusive, SNCA expr inhib -11%, IP6K1 inh 5 and HEK293 viab 1%.
COc1ccc(OCC2(C)COc3ccc(C(=O)Nc4ccn(C)n4)cc3N2)cc1 (stereo not given) was read as KDM5B inhibitor 32µM*, SNCA expr inhib inconclusive, IP6K1 inh -4 and HEK293 viab inconclusive.
Screening COCCn1c(=O)c2c(n1Cc1ccccc1)CN(Cc1cccc(C)n1)CC2 returned KDM5B inhibitor 35µM*, SNCA expr inhib 2%[87.6 µM], IP6K1 inh 8 and HEK293 viab 1%[87.6 µM].
For CCN(CC1CCCO1)C(=O)c1ccc2nc(-c3ccc(F)cc3)cn2c1 (stereo not given) the results were KDM5B inhibitor 22µM*, SNCA expr inhib 26%, IP6K1 inh -14 and HEK293 viab -10%.
Screening CN(C)S(=O)(=O)c1ccc(NC(=O)Cc2cc(Cl)c3c(c2)OCCCO3)cc1 returned KDM5B inhibitor inactive.
Screening CC(C)c1noc(-c2cccn3c(CNC(=O)CCc4ccccc4)nnc23)n1 returned KDM5B inhibitor 14µM*, SNCA expr inhib 1%, IP6K1 inh 1 and HEK293 viab -8%.
For Cc1nn(-c2ccccc2)c2c1C(C(C)C)N(C1CCN(C(=O)N(C)C)CC1)C2=O (stereo not given) the results were IP6K1 inh 16.
`CCOC(=O)Cn1c(=O)c2c3c(sc2n(CCN2CCCC2)c1=O)CC(C)CC3` (stereo not given) gave KDM5B inhibitor inactive.
O=C(NCC(O)CO)c1ccncc1Nc1ccc(I)cc1F (stereo not given) was read as IP6K1 inh 5 and HEK293 viab 2%.
Screening O=C(O)COc1ccc(C(=O)/C=C/c2ccc(Cl)cc2Cl)cc1 returned KDM5B inhibitor inactive.
COC(=O)[C@@H]1Cc2c([nH]c3ccccc23)[C@H]2C[C@@H](NCCNC(C)=O)C[C@@H](c3ccccc3)N21 was read as KDM5B inhibitor 8.9µM*, SNCA expr inhib 9%, IP6K1 inh -15 and HEK293 viab 1%.
`Cc1cc2c(-c3cccc(CO)c3)nc(-c3c(C)noc3C)cc2[nH]1` gave KDM5B inhibitor inactive, SNCA expr inhib 70%[87.6 µM], IP6K1 inh -24 and HEK293 viab -18%[87.6 µM].
For Cc1ccc([S+](=O)([O-])NC2CCN(c3ccc4nnc(-c5ccccc5)n4n3)C2)cc1 (stereo not given) the results were IP6K1 inh 15.
`COc1ccccc1-c1nc(C(=O)NC2CC2)n2ccncc12` gave KDM5B inhibitor 35µM*, SNCA expr inhib 14%[87.6 µM], IP6K1 inh 4 and HEK293 viab 6%[87.6 µM].
COc1c/c(=C2\C=c3ccccc3=N2)[nH]/c1=C\c1[nH]c(C)cc1C was read as IP6K1 inh -12 and HEK293 viab 4.7µM*.
Screening Cc1ccc(C(=O)NCc2nnc3ccc(-c4ccc(F)cc4)nn23)c(C)c1 returned KDM5B inhibitor inconclusive, SNCA expr inhib 10%, IP6K1 inh 36 and HEK293 viab -11%.
For CN(C)c1ccc(-c2nnc([C@H]3CCN(C4CCC4)C3)o2)cc1 the results were KDM5B inhibitor 28µM*, SNCA expr inhib 68%[87.6 µM], IP6K1 inh -3 and HEK293 viab -3%[87.6 µM].
Fc1ccc(Cc2nc3nccc(-c4ccccc4)n3n2)cc1 was read as KDM5B inhibitor 28µM*, SNCA expr inhib 24%, IP6K1 inh -3 and HEK293 viab 5%.
For NC(=O)Cn1ccc2cc(OCC3CCN(C(=O)C4CC4)CC3)cnc21 the results were KDM5B inhibitor 35µM*, SNCA expr inhib inconclusive, IP6K1 inh -9 and HEK293 viab 3%[87.6 µM].
For COCC(=O)NC1CCN(Cc2ccc(-c3cc(F)ccc3OC)cc2)C1 (stereo not given) the results were IP6K1 inh 6.
COc1ccc(-c2ccc3c(c2)C(=O)N2CCN(C(=O)c4cccc(F)c4)C[C@@H]2C(=O)N3)cc1 was read as KDM5B inhibitor 18µM*, SNCA expr inhib 28%, IP6K1 inh 3 and HEK293 viab -6%.
For O=C(Nc1cccc(F)c1)N1Cc2[nH]cnc2C[C@H]1c1nc(-c2ccccc2)no1 the results were KDM5B inhibitor 28µM*, SNCA expr inhib 79%[87.6 µM], IP6K1 inh -1 and HEK293 viab -26%[87.6 µM].
COc1ccc(-c2nn(-c3ccccc3)cc2C2CC(c3cccs3)=NN2S(C)(=O)=O)cc1 (stereo not given) was read as KDM5B inhibitor inactive.
Screening CC(C)C(=O)NC(Nc1cccc2ccccc12)C(Cl)(Cl)Cl (stereo not given) returned KDM5B inhibitor inactive.
COc1ccc(CC(=O)N(C)C2CCc3nnc(C)n3CC2)cc1Cl (stereo not given) was read as KDM5B inhibitor 20µM*, SNCA expr inhib 29%, IP6K1 inh 5 and HEK293 viab 3%.
CN(C)C(=O)c1ccc2c(c1)n(Cc1cccc(F)c1)c(=O)c1ccnn12 was read as KDM5B inhibitor 32µM*, SNCA expr inhib 14%, IP6K1 inh -9 and HEK293 viab -5%.
`COc1cccc(NC(=O)N2CCc3nc4cc(-c5ccccc5Cl)[nH]n4c(=O)c3C2)c1` gave KDM5B inhibitor 25µM*, SNCA expr inhib inconclusive, IP6K1 inh 4 and HEK293 viab -2%.
`COc1ccc(F)cc1-c1ncc2c(n1)OCCN(c1cccc(C(F)(F)F)c1)C2=O` gave KDM5B inhibitor 40µM*, SNCA expr inhib inconclusive, IP6K1 inh -6 and HEK293 viab -9%[87.6 µM].
`O=C(c1cnn2ncccc12)N1CCOCC1` gave KDM5B inhibitor inactive, SNCA expr inhib 122%[87.6 µM], IP6K1 inh -7 and HEK293 viab -21%[87.6 µM].
For COC(=O)C(C#N)c1nc2ccccc2nc1N1CCN(Cc2ccccc2)CC1 (stereo not given) the results were KDM5B inhibitor inactive.
`O=C(NCCc1ccc(Cl)cc1)c1ccc2nnc(-c3ccc(F)cc3)n2c1` gave SNCA expr inhib -2%, IP6K1 inh 6 and HEK293 viab 4%.
For Cc1nnsc1C(=O)Oc1ccc(C#N)cc1 the results were KDM5B inhibitor inconclusive, SNCA expr inhib 8%, IP6K1 inh -20 and HEK293 viab -10%.
For COc1ccc(/C=C\C(=O)Nc2cccc3cccnc23)cc1OC the results were KDM5B inhibitor inactive.
